From PubChem BioAssay
Active and inactive are the calls of the source.

How the values were obtained:
[1] = small molecules captured by biotinylated probe aFSTL3 – biochemical, small-molecule microarray, fluorescence 635/667, stem cell growth factor project, primary screen (AID 1064); settings: higher = more signal;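 further: measures binding of the biotinylated anti-FSTL3 antibody to printed compounds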
[2] = binders from COS7 lysate, DM2A8 probe, primary screen, torsin A project, cell lysate, small-molecule microarray, fluorescence 635/667 (AID 1065); settings: higher = more signal, COS7 lysate expressing mutant human TOR1A
[3] = small molecules captured by biotinylated probe aFGF2 – biochemical, small-molecule microarray, fluorescence 635/667, stem cell growth factor project, primary screen (AID 1067); settings: higher = more signal;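 further: measures binding of biotinylated aFGF2 protein to printed compounds on slides; z-score merges feature fluorescence and signal-to-noise across triplicate slides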
[4] = small molecules captured by biotinylated probe aFGF10 – biochemical, small-molecule microarray, fluorescence 635/667, stem cell growth factor project, primary screen (AID 1071); settings: higher = more signal;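 further: score merges 667 nm spot intensity and signal to noise from triplicate slides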
[5] = molecular target: Neurogenic locus notch homolog protein 2 (Homo sapiens) (UniProt Q04721); assay: small molecules binding Notch2 protein – biochemical, small-molecule microarray, 635 nm fluorescence, stem cell growth factors, primary screen (AID 1073); settings: higher = more signal
[6] = molecular target: Pro-neuregulin-1, membrane-bound isoform (Homo sapiens) (UniProt Q02297); assay: small molecules binding neuregulin-1 protein – biochemical, small-molecule microarray, fluorescence 635/667, psychiatric disease protein project, primary screen (AID 1075); settings: NRG1 binding, 635 nm fluorescence, higher = more signal;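 further: score combines 667 nm spot fluorescence with signal to noise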
[7] = system: Neuregulin-1 EGF-like domain; assay: small molecules binding NRG1 EGF domain – biochemical, small-molecule microarray, 635 nm fluorescence, primary screen (AID 1081); settings: higher = more signal;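 further: binding of the protein to compounds printed on small-molecule microarray slides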
[8] = FRG1 expression reporter modulators in myotubes – cell-based, C2C12 myotubes, firefly/Renilla luciferase, luminescence, FRG1 inhibition for FSHD, primary screen (AID 1084); settings: FRG1 promoter luciferase, higher = more signal, called active from +8 up or from −8 down
[9] = small molecules captured by biotinylated probe aFST – biochemical, small-molecule microarray, fluorescence 635/667, stem cell growth factor project, primary screen (AID 1086); settings: higher = more signal;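 further: score merges 667 nm fluorescence with signal-to-noise of each printed compound spot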
[10] = binders of probe aHhip on microarray, primary screen, stem cell growth factor project, biochemical, small-molecule microarray, fluorescence 635/667 (AID 1087); settings: higher = more signal;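 further: score merges spot fluorescence at 667nm with spot signal to noise ratio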
[11] = system: PRMT1 (protein arginine N-methyltransferase 1); assay: small molecules binding arginine methyltransferase PRMT1 – biochemical, small-molecule microarray, 635 nm fluorescence, primary screen (AID 1088); settings: higher = more signal;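 further: binding of Prmt1 protein to compounds spotted on small-molecule microarray slides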
[12] = growth effects on S. cerevisiae YJM789 – YJM789 clinical isolate, OD600, 24 h, basal, primary screen (AID 1089); settings: higher = more signal, called active from +8 up or from −8 down;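 further: growth of clinical yeast isolate S. cerevisiae YJM 789 seeded 1000 cells per well; test concentration not given here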
[13] = S. pombe growth modifiers, basal conditions – strain 972, OD600, 24 h, no modulator, primary screen (AID 1090);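 further: basal condition with compound alone and no growth modifier present; test concentration not given here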; settings: S. pombe 972 growth, higher = more signal, called active from +8 up or from −8 down
[14] = budding yeast growth modifiers under rapamycin – strain BY4716, OD600, 96 h, primary screen (AID 1091); further: test concentration not given here; settings: S. cerevisiae BY4716 + rapamycin, higher = more signal, called active from +8 up or from −8 down
[15] = molecular target: Torsin-1A-interacting protein 2 (Homo sapiens) (UniProt Q8NFQ8); assay: small molecules binding lysate-expressed LULL1 – cell lysate, human LULL1 lysate, 635/667 nm fluorescence, primary screen (AID 1092); settings: small-molecule microarray, hLULL1 lysate binding, 635 nm fluorescence; higher = more signal;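 further: probe is lysate of COS7 cells overexpressing human LULL1; score merges per-feature 667 nm fluorescence with signal-to-noise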
[16] = optical density change of DRC41 E. coli – strain DRC41, OD650, 24 h, E. coli filamentation project, primary screen (AID 1093);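 further: MC1000 strain lacking acrAB efflux and sulA so SOS filamentation is blocked; test concentration not given here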; settings: E. coli DRC41 growth, higher = more signal, called active from +8 up or from −8 down
[17] = probe aLefty2 binding to arrayed compounds – biochemical, biotinylated probe, 635/667 nm fluorescence, primary screen (AID 1094); settings: small-molecule microarray, higher = more signal;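 further: score merges spot fluorescence near 667 nm with spot signal-to-noise ratio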
[18] = system: Noggin (protein binding on small-molecule microarray); assay: small molecules binding Noggin protein – biochemical, 635/667 nm fluorescence, primary screen (AID 1095); settings: 635 nm fluorescence, higher = more signal;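 further: score merges 667 nm feature fluorescence with signal to noise over triplicate slides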
[19] = molecular target: Neurogenic locus notch homolog protein 3 (Homo sapiens) (UniProt Q9UM47); assay: small molecules binding NOTCH3 protein – biochemical, 635/667 nm fluorescence, primary screen (AID 1096); settings: small-molecule microarray, 635 nm fluorescence, higher = more signal
[20] = probe aEGFR binding to arrayed compounds – biochemical, biotinylated probe, 635/667 nm fluorescence, primary screen (AID 1097); settings: small-molecule microarray, higher = more signal;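 further: probe is a biotinylated anti-EGFR antibody binding compounds printed on slides; score combines fluorescence near 667 nm and signal to noise of each spot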

Chain of Pro-neuregulin-1, membrane-bound isoform (Homo sapiens) (Q02297 whole entry, looked up, the tested form may be a part, canonical isoform): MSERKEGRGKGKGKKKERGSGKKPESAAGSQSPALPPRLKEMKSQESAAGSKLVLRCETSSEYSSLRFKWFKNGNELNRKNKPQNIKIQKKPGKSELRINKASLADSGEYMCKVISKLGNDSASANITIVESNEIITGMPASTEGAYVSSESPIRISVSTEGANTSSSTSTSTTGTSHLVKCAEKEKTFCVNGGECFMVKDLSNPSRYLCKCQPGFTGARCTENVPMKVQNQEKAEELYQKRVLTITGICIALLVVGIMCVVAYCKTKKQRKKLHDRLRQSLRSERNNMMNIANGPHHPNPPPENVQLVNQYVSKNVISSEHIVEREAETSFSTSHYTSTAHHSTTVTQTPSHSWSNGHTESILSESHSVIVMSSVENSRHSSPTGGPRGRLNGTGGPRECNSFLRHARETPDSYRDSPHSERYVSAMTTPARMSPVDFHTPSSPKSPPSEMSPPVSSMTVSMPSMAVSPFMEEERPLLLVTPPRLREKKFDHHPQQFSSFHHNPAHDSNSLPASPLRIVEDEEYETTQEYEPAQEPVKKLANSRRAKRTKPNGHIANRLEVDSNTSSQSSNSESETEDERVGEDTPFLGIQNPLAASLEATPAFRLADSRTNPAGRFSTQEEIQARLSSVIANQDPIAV
Chain of Neurogenic locus notch homolog protein 2 (Homo sapiens) (Q04721 whole entry, looked up, canonical isoform): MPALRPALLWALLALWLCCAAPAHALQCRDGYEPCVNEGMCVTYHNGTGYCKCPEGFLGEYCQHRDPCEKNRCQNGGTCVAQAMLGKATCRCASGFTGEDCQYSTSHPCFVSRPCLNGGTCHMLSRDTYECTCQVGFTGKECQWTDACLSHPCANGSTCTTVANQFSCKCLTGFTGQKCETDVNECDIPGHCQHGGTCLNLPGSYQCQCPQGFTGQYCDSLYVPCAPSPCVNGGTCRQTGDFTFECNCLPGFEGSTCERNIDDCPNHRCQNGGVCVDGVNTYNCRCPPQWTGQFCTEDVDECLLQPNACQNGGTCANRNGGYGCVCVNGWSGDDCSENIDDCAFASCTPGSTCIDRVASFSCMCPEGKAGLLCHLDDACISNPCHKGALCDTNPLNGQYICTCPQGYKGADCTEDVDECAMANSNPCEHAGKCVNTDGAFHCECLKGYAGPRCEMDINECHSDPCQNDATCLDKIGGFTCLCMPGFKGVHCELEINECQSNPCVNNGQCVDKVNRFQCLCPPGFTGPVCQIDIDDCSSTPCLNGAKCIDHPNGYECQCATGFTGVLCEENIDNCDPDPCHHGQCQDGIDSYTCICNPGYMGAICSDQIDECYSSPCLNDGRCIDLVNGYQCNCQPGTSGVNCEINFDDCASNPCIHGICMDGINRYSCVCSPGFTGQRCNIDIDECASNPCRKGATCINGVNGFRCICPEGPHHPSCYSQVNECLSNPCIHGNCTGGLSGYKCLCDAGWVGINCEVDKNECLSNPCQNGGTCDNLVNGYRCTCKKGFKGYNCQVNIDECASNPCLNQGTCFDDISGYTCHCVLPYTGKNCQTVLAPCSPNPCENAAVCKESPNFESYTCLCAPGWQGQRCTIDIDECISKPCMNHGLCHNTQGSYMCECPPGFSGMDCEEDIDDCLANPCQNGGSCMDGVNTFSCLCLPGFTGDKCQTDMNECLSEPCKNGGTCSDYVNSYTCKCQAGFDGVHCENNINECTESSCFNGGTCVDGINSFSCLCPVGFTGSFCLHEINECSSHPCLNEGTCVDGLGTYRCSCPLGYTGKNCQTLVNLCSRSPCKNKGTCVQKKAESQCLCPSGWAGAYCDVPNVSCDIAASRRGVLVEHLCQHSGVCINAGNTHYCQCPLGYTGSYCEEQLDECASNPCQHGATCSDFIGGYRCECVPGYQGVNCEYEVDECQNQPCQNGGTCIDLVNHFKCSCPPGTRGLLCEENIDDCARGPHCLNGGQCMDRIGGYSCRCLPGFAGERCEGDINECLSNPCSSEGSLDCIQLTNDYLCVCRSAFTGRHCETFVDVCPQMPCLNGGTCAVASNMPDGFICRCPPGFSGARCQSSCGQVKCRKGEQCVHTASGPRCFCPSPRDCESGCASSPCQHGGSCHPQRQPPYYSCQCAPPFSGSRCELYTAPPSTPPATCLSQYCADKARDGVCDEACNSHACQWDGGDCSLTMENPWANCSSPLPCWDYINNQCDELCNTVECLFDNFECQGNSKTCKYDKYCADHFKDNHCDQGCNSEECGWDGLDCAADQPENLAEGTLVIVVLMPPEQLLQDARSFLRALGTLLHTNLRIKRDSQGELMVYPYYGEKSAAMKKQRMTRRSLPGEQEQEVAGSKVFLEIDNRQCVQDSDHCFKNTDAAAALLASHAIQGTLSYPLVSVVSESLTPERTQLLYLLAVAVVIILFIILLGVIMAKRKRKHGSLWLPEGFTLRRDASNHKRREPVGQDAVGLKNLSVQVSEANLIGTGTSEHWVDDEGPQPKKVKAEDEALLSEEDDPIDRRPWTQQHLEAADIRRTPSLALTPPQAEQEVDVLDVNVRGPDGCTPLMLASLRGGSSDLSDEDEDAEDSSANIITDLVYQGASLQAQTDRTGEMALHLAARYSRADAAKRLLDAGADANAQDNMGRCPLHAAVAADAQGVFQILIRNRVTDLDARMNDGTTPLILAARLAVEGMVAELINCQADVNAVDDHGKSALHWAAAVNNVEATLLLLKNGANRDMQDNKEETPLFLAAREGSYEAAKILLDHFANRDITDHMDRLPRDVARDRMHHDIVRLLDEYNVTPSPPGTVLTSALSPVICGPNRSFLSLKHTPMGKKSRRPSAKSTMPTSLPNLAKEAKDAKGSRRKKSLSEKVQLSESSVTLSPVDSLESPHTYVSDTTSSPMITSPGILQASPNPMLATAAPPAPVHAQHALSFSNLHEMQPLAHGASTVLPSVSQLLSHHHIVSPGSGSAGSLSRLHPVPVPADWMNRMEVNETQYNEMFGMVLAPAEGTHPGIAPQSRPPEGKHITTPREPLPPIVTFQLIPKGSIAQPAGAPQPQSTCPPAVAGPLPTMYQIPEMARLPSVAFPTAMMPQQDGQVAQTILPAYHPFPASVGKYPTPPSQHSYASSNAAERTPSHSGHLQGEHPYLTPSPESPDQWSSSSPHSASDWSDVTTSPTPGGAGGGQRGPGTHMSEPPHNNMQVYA
Chain of Torsin-1A-interacting protein 2 (Homo sapiens) (Q8NFQ8 whole entry, looked up): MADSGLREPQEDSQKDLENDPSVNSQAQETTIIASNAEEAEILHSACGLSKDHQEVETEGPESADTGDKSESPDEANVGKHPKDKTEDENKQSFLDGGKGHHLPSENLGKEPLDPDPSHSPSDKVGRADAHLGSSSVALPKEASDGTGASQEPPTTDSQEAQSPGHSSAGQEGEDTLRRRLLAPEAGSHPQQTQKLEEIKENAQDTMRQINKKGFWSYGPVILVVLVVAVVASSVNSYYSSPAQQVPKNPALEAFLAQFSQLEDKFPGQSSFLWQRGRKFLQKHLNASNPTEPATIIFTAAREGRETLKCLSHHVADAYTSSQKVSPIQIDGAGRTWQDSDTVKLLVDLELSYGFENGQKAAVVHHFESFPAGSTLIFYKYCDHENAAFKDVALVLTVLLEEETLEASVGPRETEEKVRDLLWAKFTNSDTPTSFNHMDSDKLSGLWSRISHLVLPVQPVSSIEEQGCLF

SMILES | composite z-score [1] | composite z-score [2] | composite z-score [3] | composite z-score [4] | composite z-score [5] | composite z-score [6] | composite z-score [7] | z-score [8] | composite z-score [9] | composite z-score [10] | composite z-score [11] | z-score [12] | z-score [13] | z-score [14] | composite z-score [15] | z-score [16] | composite z-score [17] | composite z-score [18] | composite z-score [19] | composite z-score [20]
CCOC(=O)C1=CC[C@@H](c2ccccc2Cl)N(S(=O)(=O)c2ccc(C)cc2)C1 | 0.091 | -0.507 | 0.102 | 0.435 | 1.3 | 1.31 | 0.828 | -3 (inactive) | 0.802 | 0.0373 | 0.98 | -2.37 (inactive) | 0.307 (inactive) | 0.661 (inactive) | 2.24 | -0.239 (inactive) | 0.264 | -0.434 | 1.04 | -0.178
CC(C)C[C@@H]1NC(=O)[C@@H]2C[C@H](C(=O)NCCCCCC[N+](C)(C)C)[C@H](c3ccc(O)cc3)N2C1=O | -0.0515 | 0.349 | -0.112 | 0.154 | -0.344 | 1.57 | 1.46 | 1.97 (inactive) | 0.0819 | -0.271 | 1.56 | 0.633 (inactive) | 0.904 (inactive) | 0.445 (inactive) | 3.21 | 0.266 (inactive) | -0.0437 | 0.857 | 0.873 | -0.176
[N-]=[N+]=NCc1ccccc1C[C@]1(C(=O)NCCN2CCOCC2)N=C(c2ccc(OCCCO)cc2)O[C@H]1c1ccccc1N=[N+]=[N-] | 0.446 | 0.57 | 0.0618 | 0.855 | 1.57 | 1.6 | 1.29 | -0.653 (inactive) | 1.25 | -0.236 | 1.56 | -0.886 (inactive) | 0.246 (inactive) | 2.86 (inactive) | 2.73 | 1.16 (inactive) | 0.149 | -0.0313 | 1.1 | 0.0488
CCOC(=O)C1=C[C@@H](CC)N(S(=O)(=O)c2ccc(C)cc2)[C@H]1c1ccccc1 | 0.119 | -0.872 | 0.0603 | 0.572 | 1.61 | 1.1 | 0.919 | -1.74 (inactive) | 0.962 | 0.0373 | 1.18 | -0.595 (inactive) | 0.849 (inactive) | 0.567 (inactive) | 2.71 | -0.556 (inactive) | 0.097 | 0.13 | 1.1 | 0.0356
O=C1OCCC=C[C@H]2OC34C=CCN(Cc5ccccc5)C(=O)[C@H]3N(CCCCCO)C(=O)[C@@H]4C12 (stereo not given in full) | -0.557 | 1.4 | -0.175 | -0.436 | -0.765 | 1.92 | 1.63 | -0.781 (inactive) | 0.0164 | -0.35 | 0.878 | 1.5 (inactive) | -0.0407 (inactive) | -0.188 (inactive) | 3.74 | 1.42 (inactive) | -0.171 | -0.748 | -0.483 | -0.252
COC(=O)C[C@H]1O[C@]2(C(=O)N(Cc3ccccc3)c3ccc(NC(C)=O)cc32)[C@@H](C)[C@@H]1[Si](C)(C)c1ccc(OC)cc1 | -0.383 | -0.148 | -0.0543 | 0.489 | 1.12 | 0.264 | 0.882 | -1.98 (inactive) | 0.113 | -0.273 | 0.994 | 0.747 (inactive) | 0.19 (inactive) | 2.53 (inactive) | 1.56 | 0.0208 (inactive) | -0.082 | 1.09 | 1.14 | -0.108
CC(C)NC(=O)[C@@H]1c2ccccc2C(=O)N(Cc2ccccc2)[C@H]1c1ccc(CO)cc1 | 0.726 | 0.0445 | 0.0411 | 0.365 | -1.1 | 1.06 | 1.36 | -1.1 (inactive) | -0.194 | -0.191 | 0.347 | -0.726 (inactive) | -0.471 (inactive) | -0.945 (inactive) | 2.36 | -0.106 (inactive) | 0.12 | -0.905 | -0.376 | 0.243
CN(C)CCCCCCNC(=O)[C@H]1C[C@H]2C(=O)N[C@@H](CCCCN)C(=O)N2[C@H]1c1ccc(O)cc1 | 3.42 | 2.29 | 0.762 | 1.14 | 1.27 | 2.51 | 1.5 | 0.369 (inactive) | 3.49 | 1.84 | 1.54 | -0.329 (inactive) | -2.88 (inactive) | -0.02 (inactive) | 4.58 | -0.151 (inactive) | 1.76 | 2.02 | 1 | 1.15
COc1ccc(NN2C(C(O)c3ccc(OC)c(OCc4ccccc4)c3)C=CC3C(=O)N(C4CCCCC4)C(=O)C32)cc1 (stereo not given) | 0.243 | -0.116 | 0.136 | 0.395 | 1.56 | 1.4 | 0.936 | 0.0498 (inactive) | 0.857 | 0.0749 | 1.3 | -0.352 (inactive) | 0.225 (inactive) | -0.724 (inactive) | 3.24 | 0.644 (inactive) | 0.0225 | 0.181 | 1.05 | -0.0688
N#Cc1ccc(NN2C(C(O)C3CCCCC3)C=CC3C(=O)N(c4ccccc4)C(=O)C32)cc1 (stereo not given) | 0.0086 | -0.433 | 0.0429 | 0.461 | 1.58 | 1.31 | 1.33 | -0.585 (inactive) | 1.38 | 0.754 | 1.45 | -0.21 (inactive) | 0.661 (inactive) | 2.46 (inactive) | 3.26 | -1.08 (inactive) | 0.217 | -0.0519 | 1.03 | 0.0065
